Screening data from PubChem.
SARS PLpro yeast = qHTS of Yeast-based Assay for SARS-CoV PLP. S. cerevisiae expressing SARS-CoV PLpro, growth rescue. Potency, µM (top dose mostly 32.9 µM), inactives show top-dose activity, positive = growth rescue, most hits filed as activators. 0.19% of 330,000 active. AID 485353, 2010; calls by dose curve; also: 0% is about no effect; nearly all actives have a fitted effect of over 55% in size
NS1 function inh = qHTS Assay for Inhibitors of Influenza NS1 Protein Function. Potency, µM (highest dose often 46.1 µM), without a hit: at the highest dose activity, positive = more growth. 0.4% of 270,000 active. AID 2326, 2010; calls by dose curve; also: actives are rising curves; nearly all actives have a fitted effect of over 50% in size
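OD600 was taken as the measure of yeast growth restored by compound in an NS1-expressing S. cerevisiae strain. Cells had been washed out of glucose medium and diluted 1:100 into galactose -URA medium, pH 6.0.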
Pf growth 48h = Primary qHTS for delayed death inhibitors of the malarial parasite plastid, 48 hour incubation; 5.9% of 310,000 active; AID 504832, 2011; Potency, µM (top dose mostly 28.7 µM), for inactives: at the highest dose activity change, negative = inhibition, most hits filed as inhibitors; P. falciparum luciferase growth in erythrocytes, 48 h; also: % is scaled to controls: 0 for no effect and ±100 for the full control effect
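Firefly luciferase activity from engineered P. falciparum reports growth; inhibitors lower the luminescent signal. Cultures contained 2% hematocrit erythrocytes at 0.1% final parasitemia.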
Pf growth 96h = Primary qHTS for delayed death inhibitors of the malarial parasite plastid, 96 hour incubation | P. falciparum luciferase reporter growth, 96 h | 6.9% of 320,000 active | AID 504834, 2011 | Potency, µM (series often up to 28.7 µM), without a hit: at the highest dose activity change, negative = inhibition, most hits filed as inhibitors; also: % is scaled to controls: 0 for no effect and ±100 for the full control effect
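Two-generation exposure (96 h) targets delayed-death phenotype. Reporter parasites carrying integrated firefly luciferase, in red cells at 2% hematocrit and 0.05% parasitemia final, kept at 37 C, 5% CO2; luminescence loss indicates inhibition.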
The depositor's hits bear a star; ? = inconclusive; . = not tested or not shown. Rows were chosen to be rich in hits. Some 10% of all compounds tested hit in one or more screens of this group. Unless noted, calls follow the shape of the dose curve; as a rule, active = well fitted inhibition curve with a large enough effect; inconclusive = small, poorly fitted or top-dose-only effect, or another doubt; inactive = no such curve, though single readings can be large or run the other way. Potency is read from the fitted curve at half-maximal effect.

SMILES	SARS PLpro yeast	NS1 function inh	Pf growth 48h	Pf growth 96h
N=c1c2cn[nH]c2nc(SCC(=O)c2ccc(Br)cc2)n1-c1ccc(Br)cc1	1%	9%	148%	7.4µM*
COc1cc(/C=N/N2CCN(Cc3ccccc3)CC2)cc(OC)c1OC(C)=O	1%	4%	-4%	-31%
COc1ccc2oc(C(=O)N(Cc3ccco3)Cc3cccs3)c(C)c2c1	-12%	.	?	?
COCCc1ncc(CN2CCC(C(=O)Nc3ccc(-n4cccn4)cc3)CC2)cn1	-3%	-2%	?	1%
CC1(C)CC2CC(C)(CN2S(=O)(=O)c2ccc(C(=O)Nc3ccc(S(=O)(=O)N4CCOCC4)cc3)cc2)C1 (configuration not stated)	8%	5%	10µM*	?
COc1ccc(/C=C/C(=O)Nc2ccc(S(=O)(=O)N3CCOCC3)cc2)c(OC)c1	0%	.	9.3µM*	9.3µM*
CCCOC1CCCN(C(=O)c2ccc(OC3CCN(Cc4ccccn4)CC3)cc2)C1 (configuration not stated)	-3%	14%	?	6%
O=C(CBr)Nc1c2c(nn1-c1ccccc1)CSC2	-6%	12%	10%	15%
O=C(CCC1N=C2c3ccccc3N=C(SCc3ccc(F)cc3)N2C1=O)NCc1ccco1 (configuration not stated)	?	-6%	?	?
CCOCCCNC(=S)Nc1ccc2nc(N3CCCC3)cc(C)c2c1	17%	6%	12µM*	-5%
CCN1CCN(C(=O)c2sc3nc(C)nc(N4CCC(C)CC4)c3c2C)CC1	4%	-10%	13µM*	?
Nc1nc2[nH]cc(CCc3ccc(C(=O)NC(CCC(=O)O)C(=O)O)cc3)c2c(=O)[nH]1 (configuration not stated)	.	.	0.67µM*	1.3µM*
CC(=O)Nc1ccc(S(=O)(=O)Oc2ccc(/C=N/NC(=O)c3ccc(Cl)cc3)cc2)cc1	2%	-3%	13µM*	?
Oc1ccc(/C=N/Nc2nc(-c3cccnc3)nc3ccccc23)c(O)c1	1%	10%	9.3µM*	?
O=C(CCCN=C1NS(=O)(=O)c2ccccc21)OCC(=O)c1ccccc1Cl	2%	.	?	18%
Cc1cc(C)nc(-n2nc(C)c(Br)c2Nc2ccc(Br)cc2)n1	-1%	7%	3.7µM*	.
CCn1cc(C(=O)Nc2ncccc2O)c(=O)c2cc(F)c(N3CCN(C(=O)c4ccco4)CC3)cc21	-4%	22%	?	4.7µM*
Cc1onc(-c2ccccc2)c1C(=O)NC(=S)NNC(=O)c1ccc(O)cc1	1%	?	?	?
Cc1cc(NC(=O)COC(=O)c2cc(S(=O)(=O)N(C)C)ccc2Cl)no1	-14%	.	-17%	18%
O=C(Nc1ccccc1-c1ccccc1)c1ccco1	-3%	-16%	32%	1.3µM*
COc1ccc(C(=O)NCc2ccc3c(c2)OCO3)cc1S(=O)(=O)N1CCCC1	11%	.	5%	?
COc1ccc(C(=O)N2CCN(C)C(=O)[C@@H]2C)cc1OC1CCN(C(C)C)CC1	3%	6%	6%	63%
CCOc1ccc(OCCOC(=O)CN2C(=O)NC3(CCCC3)C2=O)cc1	-2%	.	6%	25%
CC(C)CC(COCc1ccc(Cl)cc1)N1CCN(C(=O)c2ccc(Cl)cc2Cl)CCC1=O (configuration not stated)	-53%	.	10µM*	?
CCOC(=O)c1c(CSc2ccccc2)n(C)c2cc(Br)c(OCC(O)CNC(CO)(CO)CO)cc12 (configuration not stated)	21%	4%	12µM*	13µM*
SMILES	SARS PLpro yeast	NS1 function inh	Pf growth 48h	Pf growth 96h
O=C(N/N=C/c1cc(Cl)ccc1O)c1ccccc1Br	-27%	.	3.7µM*	?
CCCOc1ccc(N2C(=O)CC(SC(=NC)Nc3ccc(F)cc3)C2=O)cc1 (configuration not stated)	4%	2%	4%	.
CCn1nc(C(=O)N2CCN(Cc3nc4ccccc4s3)CC2)c2ccccc2c1=O	-1%	.	133%	48%
O=S(=O)(Nc1cc(F)ccc1F)c1cccc2nonc12	-6%	-40%	-10%	7%
Cc1ccc(C(C(=O)NC2CCCCC2)N2CCCC2)cc1 (configuration not stated)	-4%	-4%	31%	?
C=C[C@@H]1c2cccc(C)c2N(S(=O)(=O)c2ccc(C)cc2)[C@H](c2ccc(OC(C)=O)cc2)C1(C#N)C#N	1%	.	.	.
